# In ChEMBL document CHEMBL3988442, “University of Dundee, Small-Polar-MMV Screening Library” (2021):
# For some assays here: Results with a measured potency or affinity are listed apart.
# Tests used:
# Parameters in all cases: scale not given: direction of the effect not stated beside the values
# [1] = molecular target: Protein translocase subunit SecA (Escherichia coli (strain K12)) (UniProt P10408); assay: Assay to Identify E. coli SecA ATPase Inhibitors; format: functional; conditions: 30 µM
# Sequence of Protein translocase subunit SecA (Escherichia coli (strain K12)) (P10408 whole entry): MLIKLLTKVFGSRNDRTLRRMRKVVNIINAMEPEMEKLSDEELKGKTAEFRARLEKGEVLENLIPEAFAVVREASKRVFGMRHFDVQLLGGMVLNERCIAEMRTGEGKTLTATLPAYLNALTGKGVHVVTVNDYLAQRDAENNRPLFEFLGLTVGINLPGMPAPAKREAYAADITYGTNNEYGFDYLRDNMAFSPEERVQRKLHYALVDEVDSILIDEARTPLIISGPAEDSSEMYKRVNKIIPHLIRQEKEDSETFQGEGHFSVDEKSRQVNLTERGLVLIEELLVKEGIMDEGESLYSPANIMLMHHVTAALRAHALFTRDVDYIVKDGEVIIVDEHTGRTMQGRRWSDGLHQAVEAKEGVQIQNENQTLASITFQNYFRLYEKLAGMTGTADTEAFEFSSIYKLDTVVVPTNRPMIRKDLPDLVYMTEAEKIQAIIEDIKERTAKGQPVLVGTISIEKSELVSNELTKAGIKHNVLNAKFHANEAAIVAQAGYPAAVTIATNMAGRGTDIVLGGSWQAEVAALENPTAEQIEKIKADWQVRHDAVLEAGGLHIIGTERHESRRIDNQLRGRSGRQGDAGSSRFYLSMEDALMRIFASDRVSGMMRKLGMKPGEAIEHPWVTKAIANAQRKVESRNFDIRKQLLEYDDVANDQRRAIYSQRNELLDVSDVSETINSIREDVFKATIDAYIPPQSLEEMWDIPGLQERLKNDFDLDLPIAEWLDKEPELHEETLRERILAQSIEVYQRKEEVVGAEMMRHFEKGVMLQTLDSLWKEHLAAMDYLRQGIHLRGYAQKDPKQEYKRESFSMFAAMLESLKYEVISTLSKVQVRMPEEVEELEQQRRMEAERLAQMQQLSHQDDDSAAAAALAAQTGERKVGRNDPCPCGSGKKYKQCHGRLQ
# [2] = molecular target: T1, Ubiquitin-activating enzyme e1, putative (Leishmania donovani (strain BPK282A1)) (UniProt E9BSI1); assay: Leishmania donovani Ubiquitin Activating Enzyme (LdE1); format: functional; conditions: 30 µM
# T1 sequence (whole entry): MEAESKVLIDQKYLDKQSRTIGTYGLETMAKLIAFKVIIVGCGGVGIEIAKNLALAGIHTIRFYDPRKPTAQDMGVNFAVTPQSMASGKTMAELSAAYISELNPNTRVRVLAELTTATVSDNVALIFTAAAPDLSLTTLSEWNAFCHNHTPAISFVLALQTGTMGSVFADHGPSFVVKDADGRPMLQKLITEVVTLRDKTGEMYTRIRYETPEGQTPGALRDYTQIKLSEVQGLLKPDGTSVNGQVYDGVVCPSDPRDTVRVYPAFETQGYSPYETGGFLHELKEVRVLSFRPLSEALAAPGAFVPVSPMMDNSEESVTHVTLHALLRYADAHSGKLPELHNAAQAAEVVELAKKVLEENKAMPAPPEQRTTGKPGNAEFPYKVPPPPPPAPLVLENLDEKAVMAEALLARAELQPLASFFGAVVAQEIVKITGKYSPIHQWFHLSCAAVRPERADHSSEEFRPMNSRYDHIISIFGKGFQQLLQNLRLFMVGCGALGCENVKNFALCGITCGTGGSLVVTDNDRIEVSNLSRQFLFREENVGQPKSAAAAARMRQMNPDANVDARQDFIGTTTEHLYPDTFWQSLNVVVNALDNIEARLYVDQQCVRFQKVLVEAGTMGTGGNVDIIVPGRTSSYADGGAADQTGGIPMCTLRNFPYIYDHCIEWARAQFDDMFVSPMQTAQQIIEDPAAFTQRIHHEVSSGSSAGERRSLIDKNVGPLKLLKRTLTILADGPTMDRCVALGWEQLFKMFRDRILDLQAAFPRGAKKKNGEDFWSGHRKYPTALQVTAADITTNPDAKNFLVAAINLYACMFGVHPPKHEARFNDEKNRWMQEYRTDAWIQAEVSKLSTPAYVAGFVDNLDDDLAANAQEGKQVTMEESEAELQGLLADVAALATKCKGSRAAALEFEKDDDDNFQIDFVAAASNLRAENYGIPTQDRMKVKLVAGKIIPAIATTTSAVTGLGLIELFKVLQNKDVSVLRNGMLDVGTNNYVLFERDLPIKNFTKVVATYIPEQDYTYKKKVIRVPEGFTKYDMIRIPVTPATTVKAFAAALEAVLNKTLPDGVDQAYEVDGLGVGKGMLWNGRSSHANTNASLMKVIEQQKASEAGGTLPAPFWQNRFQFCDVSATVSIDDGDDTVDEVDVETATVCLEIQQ
# [3] = molecular target: AMP-activated protein kinase, AMPK (Homo sapiens) (UniProt P54646+O43741+P54619+Q9UGJ0+Q9Y478+Q13131+Q9UGI9); assay: AMP-dependent Kinase enzyme assay. An in vitro enzyme assay that detects ADP turnover that is directly proportional to AMPK activity. This uses naive AMPK that is activated during the assay with MK-8722; format: functional; conditions: 30 µM
# [4] = molecular target: Sialic acid-binding Ig-like lectin 9 (Homo sapiens) (UniProt Q9Y336); assay: Hs-Siglec9 ALPHAscreen SOP 20170721; conditions: 10 µM
# Sequence of Sialic acid-binding Ig-like lectin 9 (Homo sapiens) (Q9Y336 whole entry): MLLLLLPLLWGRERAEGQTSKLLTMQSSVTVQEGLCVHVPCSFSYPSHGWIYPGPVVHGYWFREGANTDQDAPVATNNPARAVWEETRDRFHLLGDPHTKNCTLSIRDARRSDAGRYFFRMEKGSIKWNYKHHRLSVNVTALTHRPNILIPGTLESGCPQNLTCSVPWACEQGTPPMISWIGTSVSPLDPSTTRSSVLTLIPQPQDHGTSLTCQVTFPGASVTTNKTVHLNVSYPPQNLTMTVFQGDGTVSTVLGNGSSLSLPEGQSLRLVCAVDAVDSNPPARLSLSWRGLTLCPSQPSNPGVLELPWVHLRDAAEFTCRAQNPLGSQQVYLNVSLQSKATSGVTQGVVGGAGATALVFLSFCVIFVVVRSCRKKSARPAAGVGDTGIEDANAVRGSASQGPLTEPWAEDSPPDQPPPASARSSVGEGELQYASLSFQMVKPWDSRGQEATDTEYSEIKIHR
# Trypanosoma cruzi = assay: Trypanosoma cruzi phosphomannomutase and mannose-1-phosphate guanylyltransferase assay; format: functional; conditions: 10 µM
# [5] = molecular target: T2, Arginase-2, mitochondrial (Homo sapiens) (UniProt P78540); assay: in vitro enzyme assay to detect the production of urea directly proportional to the activity of Arginase II; format: functional; conditions: 33.3 µM; also: in the data most compounds retested in dose-response had high values
# T2 sequence (whole entry): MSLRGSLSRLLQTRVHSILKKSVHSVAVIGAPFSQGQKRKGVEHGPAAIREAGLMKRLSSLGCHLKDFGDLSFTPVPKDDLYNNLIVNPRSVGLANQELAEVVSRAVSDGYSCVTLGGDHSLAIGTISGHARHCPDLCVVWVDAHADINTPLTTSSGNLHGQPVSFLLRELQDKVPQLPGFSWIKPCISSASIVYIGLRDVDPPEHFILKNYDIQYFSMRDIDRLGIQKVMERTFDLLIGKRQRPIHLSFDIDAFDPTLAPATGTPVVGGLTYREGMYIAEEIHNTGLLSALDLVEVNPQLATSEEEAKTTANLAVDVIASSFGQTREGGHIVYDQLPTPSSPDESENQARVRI
# [6] = molecular target: T3, Proteasome subunit beta (Trypanosoma cruzi) (UniProt O96673); assay: Trypanosoma cruzi proteasome chymotrypsin-like activity (TcProtChymo) assay.; also: in the data most compounds retested in dose-response had high values; format: functional; conditions: 9.37 µM
# T3 sequence (whole entry): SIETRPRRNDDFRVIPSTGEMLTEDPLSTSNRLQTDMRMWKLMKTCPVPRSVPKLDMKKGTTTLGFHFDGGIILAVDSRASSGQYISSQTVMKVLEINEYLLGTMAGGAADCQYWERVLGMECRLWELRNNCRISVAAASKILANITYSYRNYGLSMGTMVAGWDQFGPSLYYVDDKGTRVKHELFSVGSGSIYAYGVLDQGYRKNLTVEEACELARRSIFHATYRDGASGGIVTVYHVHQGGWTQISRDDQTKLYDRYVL
# Homo sapiens = species on record: Homo sapiens; assay: To identify inhibition of the IFN signalling (Jak-Stat) pathway via expression of an eGFP reporter gene under the control of an IFN-stimulated response element (ISRE) containing MxA promoter.; format: functional; conditions: 30 µM
# [7] = molecular target: T4, Tyrosyl-tRNA synthetase, putative (Trypanosoma cruzi (strain CL Brener)) (UniProt Q4DSP6); assay: Trypanosoma cruzi tyrosyl tRNA synthetase (TcYRS) _High Tyrosine SOP; format: functional; conditions: 30 µM; also: in the data most compounds retested in dose-response had high values
# T4 sequence (whole entry): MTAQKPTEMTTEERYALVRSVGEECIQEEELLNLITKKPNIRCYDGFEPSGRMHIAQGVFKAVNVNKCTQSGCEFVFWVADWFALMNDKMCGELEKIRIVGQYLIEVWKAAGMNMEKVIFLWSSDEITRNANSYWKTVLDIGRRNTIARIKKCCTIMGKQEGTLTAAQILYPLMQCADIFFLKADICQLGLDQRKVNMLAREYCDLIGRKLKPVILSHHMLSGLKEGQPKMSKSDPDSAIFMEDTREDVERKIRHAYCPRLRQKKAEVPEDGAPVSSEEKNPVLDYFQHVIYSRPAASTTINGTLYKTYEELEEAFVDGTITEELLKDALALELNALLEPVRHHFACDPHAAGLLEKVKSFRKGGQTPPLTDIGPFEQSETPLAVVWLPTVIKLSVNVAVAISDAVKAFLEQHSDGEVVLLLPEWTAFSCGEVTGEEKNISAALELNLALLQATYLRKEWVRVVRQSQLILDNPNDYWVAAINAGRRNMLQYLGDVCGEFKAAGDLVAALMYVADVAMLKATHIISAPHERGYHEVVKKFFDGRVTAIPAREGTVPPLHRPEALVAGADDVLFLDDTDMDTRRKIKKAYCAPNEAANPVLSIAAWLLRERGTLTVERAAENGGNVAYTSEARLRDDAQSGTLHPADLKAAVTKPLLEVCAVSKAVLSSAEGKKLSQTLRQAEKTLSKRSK
# [8] = molecular target: T4, Tyrosyl-tRNA synthetase, putative (Trypanosoma cruzi (strain CL Brener)); assay: Trypanosoma cruzi tyrosyl tRNA synthetase (TcYRS) SOP; format: functional; conditions: 30 µM
# [9] = molecular target: Chromo domain-containing protein 1 (Saccharomyces cerevisiae (strain ATCC 204508 / S288c) (Baker's yeast)) (UniProt P32657); assay: ScCHD-1 Enzyme Inhibition Assay; format: functional; conditions: 30 µM; also: in the data most compounds retested in dose-response had high values
# Sequence of Chromo domain-containing protein 1 (Saccharomyces cerevisiae (strain ATCC 204508 / S288c) (Baker's yeast)) (P32657 whole entry, the tested form may be a part): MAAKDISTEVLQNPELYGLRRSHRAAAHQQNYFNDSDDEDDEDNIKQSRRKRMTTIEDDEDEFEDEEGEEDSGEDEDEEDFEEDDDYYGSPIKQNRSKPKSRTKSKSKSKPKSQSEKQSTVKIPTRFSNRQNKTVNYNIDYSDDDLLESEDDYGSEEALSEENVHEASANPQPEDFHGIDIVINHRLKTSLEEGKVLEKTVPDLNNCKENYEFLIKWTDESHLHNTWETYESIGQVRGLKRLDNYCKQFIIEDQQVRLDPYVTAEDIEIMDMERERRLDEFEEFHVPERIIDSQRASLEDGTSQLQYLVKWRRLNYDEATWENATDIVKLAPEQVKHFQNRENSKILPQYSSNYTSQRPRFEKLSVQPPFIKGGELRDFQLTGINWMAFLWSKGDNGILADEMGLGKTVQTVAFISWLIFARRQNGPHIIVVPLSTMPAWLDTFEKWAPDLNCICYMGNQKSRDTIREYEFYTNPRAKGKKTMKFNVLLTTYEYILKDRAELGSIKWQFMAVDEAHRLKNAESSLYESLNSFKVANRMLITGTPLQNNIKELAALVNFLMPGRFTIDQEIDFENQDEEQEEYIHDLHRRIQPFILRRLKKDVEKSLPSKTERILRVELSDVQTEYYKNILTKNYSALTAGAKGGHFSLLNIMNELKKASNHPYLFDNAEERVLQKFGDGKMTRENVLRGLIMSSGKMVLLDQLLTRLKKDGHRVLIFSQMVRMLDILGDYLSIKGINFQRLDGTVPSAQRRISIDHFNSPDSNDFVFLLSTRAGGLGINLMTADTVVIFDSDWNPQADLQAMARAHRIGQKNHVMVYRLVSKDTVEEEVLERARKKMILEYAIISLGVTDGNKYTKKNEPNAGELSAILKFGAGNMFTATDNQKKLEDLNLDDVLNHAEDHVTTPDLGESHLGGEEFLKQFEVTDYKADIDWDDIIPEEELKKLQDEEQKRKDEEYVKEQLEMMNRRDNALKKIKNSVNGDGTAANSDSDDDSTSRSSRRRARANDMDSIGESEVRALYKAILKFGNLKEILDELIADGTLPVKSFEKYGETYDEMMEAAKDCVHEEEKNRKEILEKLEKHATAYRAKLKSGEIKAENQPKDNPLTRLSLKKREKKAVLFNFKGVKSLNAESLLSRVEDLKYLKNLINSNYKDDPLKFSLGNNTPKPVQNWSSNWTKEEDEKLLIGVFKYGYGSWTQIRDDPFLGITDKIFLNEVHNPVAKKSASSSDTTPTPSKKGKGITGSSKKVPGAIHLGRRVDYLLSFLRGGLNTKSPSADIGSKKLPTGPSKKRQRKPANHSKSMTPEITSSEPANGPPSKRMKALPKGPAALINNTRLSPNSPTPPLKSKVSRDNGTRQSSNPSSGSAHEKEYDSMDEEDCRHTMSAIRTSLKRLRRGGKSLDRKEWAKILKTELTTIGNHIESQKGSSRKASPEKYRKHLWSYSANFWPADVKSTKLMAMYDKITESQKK
Compound,Percent Effect [1],Percent Effect [2],Percent Effect [3],Percent Effect [4],Percent Effect (Trypanosoma cruzi),Percent Effect [5],Percent Effect [6],Percent Effect (Homo sapiens),Percent Effect [7],Percent Effect [8],Percent Effect [9]
Cc1ccccc1C1CCCN1C(=O)CN1CC2(CCNCC2)OC1=O (configuration not stated),-4.66%,8.11%,-3.53%,12.1%,6.76%,0%,13.1%,-1.19%,4.76%,9.76%,87.8%
CCn1cnnc1C1CCN(C(=O)c2ccc(Cl)s2)CC1,-3.49%,17.7%,1.65%,2.56%,-0.661%,2.66%,5.98%,-19.1%,4.43%,11.4%,-3.04%
Cc1cc(CN2CCN(C(C)c3nc(C4CC4)no3)CC2)no1 (configuration not stated),1.42%,8.86%,-5.67%,-3.17%,-1.33%,4.52%,13.4%,28.4%,-1.04%,5.06%,-25.2%
c1cnn(-c2ccc(CN3CCOC(Cn4cncn4)C3)cc2)c1 (configuration not stated),-2.23%,12.7%,0.7%,6.36%,2.74%,1.52%,-2.21%,-11.6%,7.39%,13.9%,-8.36%
Cc1ccc(CC(=O)NC(C)C(=O)N2CCS(=O)(=O)CC2)cc1 (configuration not stated),-6.49%,0%,-3.26%,4.88%,-2.9%,-1.91%,10.2%,1.44%,3.7%,2.44%,-3.12%
CCN1CCN(Cc2coc(-c3cccc(F)c3)n2)CC1,-2.72%,18.2%,-12.3%,-3.56%,5.06%,-0.356%,16.6%,-3.8%,9.71%,12.2%,-12%
CSc1nccn1-c1cccc(C(=O)NCC2CC2)c1,-4.93%,7.89%,0.0421%,2.24%,6.82%,-1.44%,3.13%,2.37%,5.42%,13.6%,2.32%
Cc1ncsc1CN1C[C@@H](OCC2CC2)[C@H]2OCCC[C@H]21,-6.87%,8.11%,-8.86%,32.2%,4.79%,-0.248%,24.3%,-4.12%,5.38%,16.1%,-8.25%
COCCNC(=O)C(C)n1cc(Br)cn1 (configuration not stated),-3.71%,5.2%,1.52%,7.73%,0.492%,-2.76%,13.1%,5.02%,9.68%,16.1%,135%
CCOc1ccccc1C(CC(=O)Nc1nc(C)cs1)NC(C)=O (configuration not stated),-1.09%,5.26%,-0.999%,0.981%,-2.63%,4.21%,6.85%,10.1%,3.43%,9.76%,-5.47%
CN(C)C(=O)CC1CC2(CCN(C(=O)N(C)C)CC2)Oc2ccccc21 (configuration not stated),-2.94%,8.11%,-0.534%,-1.19%,-4.79%,2.73%,9.53%,4.7%,1.07%,6.17%,-4.24%
Cc1cc(C)c2cc(CNCC3CCCO3)c3nn(C)c(=O)n3c2c1 (configuration not stated),-1.56%,9.46%,5.25%,0.0533%,2.17%,-1.62%,7.96%,27%,2.15%,9.09%,-28.2%
CC(C)NS(=O)(=O)c1cc(C(=O)O)cc(-c2ccc(CN(C)C)cc2)c1,-8.02%,0%,5.48%,-7.27%,-3.81%,-0.248%,13.7%,0.283%,0%,1.24%,-4.61%
CN(Cc1cnn(C)c1)C(=O)NC1CCS(=O)(=O)C1 (configuration not stated),0.0061%,4.17%,-12.4%,-0.91%,5.15%,-0.442%,20.5%,6.03%,4.21%,7.69%,-2.71%
CCc1c(C(=O)N2CCN(c3ncccn3)CC2)cnn1C(C)(C)C,-1.49%,21.1%,-5.24%,0.163%,0.0934%,1.44%,13.3%,9.72%,4.43%,18.5%,-8.38%
COc1ccc(CN2CCOC3(CCCN(c4nnc(C)o4)C3)C2)cc1 (configuration not stated),-4.63%,-2.74%,-4.05%,6.97%,5.75%,2%,10.4%,-9.72%,4.17%,-1.24%,-4.74%
CCc1nc2n(n1)CC(NCc1nc(C)ccc1O)CC2 (configuration not stated),-5.74%,7.89%,1.61%,1.6%,5.16%,-2.37%,5.85%,-1.01%,0%,10.4%,-1.98%
CN(C)C(=O)CN1C[C@@H]2CC[C@H](C1)N(Cc1cccc(Cl)c1Cl)C2,6.03%,2.74%,1.3%,-0.255%,2.58%,-19.6%,22.5%,14%,10.4%,25.9%,0.27%
NC(=O)c1ccc(CN2CCCC(O)C2)cc1 (configuration not stated),-2.93%,13.5%,-3.22%,-5.21%,4.69%,37.5%,17.2%,0.641%,5.94%,15.8%,-0.618%
N#Cc1cnn(-c2ccc(C(=O)Nc3ccccn3)cc2)c1N,-1.12%,17.7%,3.05%,-10.6%,7.65%,-6.46%,19.7%,8.19%,13.3%,29.1%,-3.72%
Cc1ncc(C(=O)N2C[C@H]3CC[C@@H]2CN(S(=O)(=O)N(C)C)C3)c(C)n1,-2.89%,16%,-1.8%,16.2%,2.82%,27.6%,17.3%,1.16%,7.1%,16.1%,-6.2%
CCNC(=O)N(C)C(c1cccc(F)c1)c1ccccn1 (configuration not stated),-4.06%,2.6%,8.62%,13%,5.43%,-2.49%,9.46%,21.3%,7.77%,21.9%,-6.09%
